High-throughput results as filed in PubChem BioAssay.
D2 PAM-1: D2 dopamine receptor (human) potentiation | P14416 | HEK293 T-REx D2, calcium flux, EC20 dopamine potentiation | potentiation, % at 10 µM | 0.34% of 340,000 active | AID 485347;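 active = potentiation over 3 SD above the plate norm, cut at about 30% in these data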
Target sequence (P14416 whole entry, looked up): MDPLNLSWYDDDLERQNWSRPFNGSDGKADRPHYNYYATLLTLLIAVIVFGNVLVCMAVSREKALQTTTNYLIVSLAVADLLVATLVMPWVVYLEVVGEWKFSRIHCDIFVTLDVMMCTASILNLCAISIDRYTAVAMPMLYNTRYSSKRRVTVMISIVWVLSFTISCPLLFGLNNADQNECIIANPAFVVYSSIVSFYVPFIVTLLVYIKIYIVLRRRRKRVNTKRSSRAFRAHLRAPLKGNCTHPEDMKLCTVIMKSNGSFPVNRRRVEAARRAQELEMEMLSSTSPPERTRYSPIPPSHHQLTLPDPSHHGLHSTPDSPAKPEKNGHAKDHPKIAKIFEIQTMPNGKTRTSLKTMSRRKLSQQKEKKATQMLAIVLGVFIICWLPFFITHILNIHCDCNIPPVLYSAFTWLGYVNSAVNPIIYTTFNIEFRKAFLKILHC
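Calcium flux readout, no-wash dye, 1 read/s. Inducible HEK293 Trex D2 line, overnight 30 C. Compound alone 180 s (agonist flags), then EC20 dopamine, another 180 s to score potentiation.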
D2 antagonist: antagonists of human D2 dopamine receptor. P14416. HEK293 TREx D2 cells, calcium flux, dopamine EC80. inhibition, % at 10 µM. 2% of 340,000 active; in the data active = inhibition above about 30%; inactive = below that, where a call was filed
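Cells plated overnight at 30 C with tetracycline; no-wash calcium dye, 30–90 min RT; 10 s baseline; compound pinned; 180 s read; EC80 dopamine added; another 180 s read.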
D2 ag-1: activates the human D2 dopamine receptor; P14416; HEK293 T-REx D2 cells, calcium flux agonist mode; activation, % at 2 µM; 0.53% of 340,000 active;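 active = activation over 3 SD above normal in the single-dose calcium agonist read, cut at about 30% in these data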
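Tetracycline-induced HEK293 Trex cells with D2 receptor force-coupled to calcium signaling, plated overnight at 30 C and loaded with no-wash calcium dye. Calcium flux read kinetically for 180 s after compound addition; responses flag agonists.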
D2 ag-2: activates the human D2 dopamine receptor; P14416; DiscoveRx PathHunter D2 beta-arrestin, luminescence, 90 min; 100% = 57 uM dopamine signal; activation, % (no concentration beside the values); 0.084% of 360,000 active; AID 624465; in the data active = activation above about 40%; inconclusive = between about 15% and that limit
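Agonist mode: compounds alone added to overnight-plated D2 PathHunter cells for 90 min at 37 C, with 57 uM final dopamine (EC100) defining full response. Beta-arrestin recruitment detected by chemiluminescent reagent, read after 1 h at ambient temperature.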
D2 PAM-2: positive allosteric modulators of human D2 dopamine receptor; P14416; DiscoveRx D2 beta-arrestin cells, luminescence, 90 min; 100% = 57 uM dopamine signal; AID 624464; 0.23% of 360,000 active; potentiation, % (concentration not given with the values); in the data active = potentiation above about 50%; inconclusive = mostly about 30% to 49%
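PathHunter D2 cells, attached overnight at 37 deg C, received compound in DMSO plus dopamine at EC20 (50 nM final) for 90 min at 37 deg C. Beta-arrestin recruitment was read as luminescence after 1 h with detection reagent at ambient temperature.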
Large screens that a line does not name were inactive. An excerpt weighted towards active compounds, which were near 2.4% of everything screened.

CC(C)N1CCN(Cc2ccccc2-c2ccco2)CC1CCO (configuration not stated)	none
C/C(=N\NC(=O)c1ccc(C)cc1C)c1ccc(-n2ccnc2)cc1	none
O=C(CN(CC1CCCO1)C(=O)CNS(=O)(=O)c1ccc(F)cc1)NCc1ccc(F)cc1 (configuration not stated)	D2 antagonist 37
CN1/C(=C\C=C(C#N)C#N)C(C)(C)c2ccccc21	none
Cc1ccn(CCNC(=O)C2CCC(=O)N(CCc3ccc(Cl)cc3)C2)n1 (configuration not stated)	D2 PAM-1 34.6
CCCCNC(=O)C1CCN(S(=O)(=O)c2c(C)noc2/C=C\c2ccc(OC)cc2)CC1	D2 antagonist 39.6
S=C(Nc1ccccc1)NC1CCN(Cc2ccccc2)CC1	D2 antagonist 92.1
Cc1cccc(Cc2c(C)nc3nc(SCC(=O)O)nn3c2C)c1	D2 PAM-1 47.4
CCOc1cccc(C2c3c(-c4cc(C)ccc4O)n[nH]c3C(=O)N2Cc2ccco2)c1 (configuration not stated)	none (no result: D2 antagonist, D2 ag-1, D2 ag-2, D2 PAM-2)
CCOc1ccc(-n2c(SCC(=O)N3CCC(C)CC3)nc3c([nH]c4ccccc43)c2=O)cc1	none (no result: D2 antagonist, D2 ag-1, D2 ag-2, D2 PAM-2)
CCN(C(=O)COC(=O)CCc1ccc(OC)cc1)c1c(N)n(Cc2ccccc2)c(=O)[nH]c1=O	D2 antagonist 33.8
Cc1ccc(C)c(OCC(O)CN2CCC(Cc3ccccc3)CC2)c1 (configuration not stated)	D2 antagonist 47
Cc1cc(NC(=O)c2ccc3c(c2)OCO3)ccc1NC(=O)c1ccco1	none
CCCCCCN1C[C@H](O)[C@@H](n2cc(C3CC3)nn2)C[C@@H]1c1ccccc1	none (no result: D2 PAM-1, D2 antagonist, D2 ag-1)
CCCCNC(=O)N1CCOCCOCCN(C(=O)NCCCC)CCOCCOCC1	D2 antagonist 32.3 (no result: D2 PAM-1)
COc1cc(CNc2ccc3[nH]c(=O)[nH]c3c2)ccc1OCc1ccccc1F	none
CCc1nn(CC(=O)NCCCN2CCc3ccccc3C2)c(=O)c2cc3sccc3n12	D2 antagonist 79
Cc1cccc(NC(=O)CCNS(=O)(=O)c2cccc3nonc23)c1C	D2 antagonist 31
CC1(C)Oc2ccc(C(=O)NC3CCCC3)cc2N(CC(=O)NC2CCCCC2)C1=O	D2 antagonist 52
Cc1csc(SCC(=O)Nc2cccc3nsnc23)n1	D2 antagonist 33
CN1CCC(=O)N(CCSc2ccc(Br)cc2)CC1	D2 antagonist 53.5
CN1CCc2ccccc2Cc2[nH]c3ccccc3c2CC1	D2 antagonist 72
CCc1sc(Nc2cccc(Cl)c2)nc1-c1cc2cccc(OC)c2oc1=O	none (no result: D2 antagonist, D2 ag-2, D2 PAM-2)
CC1Cc2ccccc2N1C(=O)Cn1cc([N+](=O)[O-])cn1 (configuration not stated)	D2 antagonist 38.7
CCOC(=O)N1CCN(C(=O)C2CCN(S(=O)(=O)c3cc(C)ccc3OC)CC2)CC1	D2 antagonist 33
COc1ccc(/C=N/Nc2nc(-c3cccc(S(=O)(=O)N4CCCC4)c3)cs2)cc1OC	none
COC(=O)C1CCN(C(=O)c2sc3nc(-c4ccc(F)cc4)cn3c2C)CC1	D2 PAM-1 30.5
CC1(C)OCC(CNC(=O)c2[nH]c(C(F)(F)F)nc2-c2ccccc2)O1 (configuration not stated)	none (no result: D2 PAM-1, D2 antagonist, D2 ag-1)
COc1ccccc1N1CCN(C2CCN(C(=O)c3cccc(F)c3)CC2)CC1	none
CC1CCN(CCCCOc2ccc(C(C)(C)C)cc2)CC1	D2 antagonist 33
Cc1ccc2nc(N3C(=O)C(O)=C(C(=O)c4ccco4)C3c3ccc(O)cc3)sc2c1 (configuration not stated)	none (no result: D2 ag-2, D2 PAM-2)
Cc1ccc(Nc2ccccc2)cc1	D2 antagonist 40
CCC(C)NC(=O)CCCc1nnc2n(CC(C)C)c(=O)c3sccc3n12 (configuration not stated)	none (no result: D2 antagonist, D2 ag-2, D2 PAM-2)
COc1cccc(N(Cc2nnc3n2CCCCC3)C(=O)Nc2cccc(Cl)c2)c1	none (no result: D2 antagonist, D2 ag-2, D2 PAM-2)
CN1CCN(S(=O)(=O)c2ccc(Oc3ccc(F)cc3Br)nc2)CC1	none
COc1ccc(Nc2oc(/C=C/c3cc(OC)c(OC)c(OC)c3)nc2C#N)cc1	none (no result: D2 antagonist, D2 ag-2, D2 PAM-2)
O=C(Oc1cccc2ccccc12)c1ccncc1	D2 antagonist 34
O=C(c1cccc(F)c1)N1CCN(C(=O)C(c2ccccc2)c2ccccc2)CC1	D2 antagonist 31 (no result: D2 PAM-1)
CCCCSc1nnc(-c2c[nH]c3ccccc23)n1C	none
O=[N+]([O-])c1ccc(NN=Cc2ccccc2O)nc1	none (no result: D2 PAM-1, D2 antagonist, D2 ag-1)
O=[N+]([O-])c1cc(-c2nc(-c3ccncc3)no2)cc([N+](=O)[O-])c1	D2 ag-2 inconclusive, D2 PAM-2 95.4
Cn1c2ccccc2c(=O)c2c(=O)n(-c3ccccc3)c(C3CCCCC3)nc21	none
COc1ccc(C(C(=O)NCC2CCCO2)N(C(=O)CNC(=O)c2ccco2)c2cc(C)cc(C)c2)cc1OC (configuration not stated)	D2 PAM-1 34
CN(C)CCN1C(=O)C(=O)/C(=C(/O)c2ccc(OCc3ccccc3)cc2)C1c1ccncc1 (configuration not stated)	D2 antagonist 42.0
CCc1nn(C(C)C(=O)NCCN2CCN(c3cccc(C)c3C)CC2)c(=O)c2cc3occc3n12 (configuration not stated)	D2 antagonist 52
O=c1oc2ccccc2c(Nc2ccc(O)cc2)c1[N+](=O)[O-]	none
CCOc1cc(N2CCOCC2)c(OCC)cc1NC(=O)C1=COCCO1	D2 antagonist 39
CC1=C(C)CC(C(=O)N2CCN(Cc3ccccc3)CC2)C(C(=O)O)C1 (configuration not stated)	D2 PAM-1 30
Cc1cccc(NC(=O)[C@H](Cc2ccccc2)NC(=O)[C@@H]2Cc3ccccc3CN2)c1	none
N#Cc1ccc(Nc2ccccc2)c(N)c1	D2 antagonist 31
COc1ccccc1NC(=S)NNC(=O)c1nn(C)c(C)c1Cl	D2 antagonist 82
COc1ccc(NC(=O)CN(C)CC(=O)Nc2sc3c(c2C#N)CCC3)cc1	D2 antagonist 32
COc1ccc(S(=O)(=O)N2CCCCC2)cc1NC(=O)C1CC1(Cl)Cl (configuration not stated)	none (no result: D2 PAM-1, D2 antagonist, D2 ag-1)
Cc1nc2ccc(NC(=O)c3ccc(Cl)c([N+](=O)[O-])c3)cc2s1	none
CCOc1cc(C(=O)O/N=C(\N)c2ccccn2)cc(OCC)c1OCC	D2 ag-2 inconclusive, D2 PAM-2 72.5
